From PubChem BioAssay (NCI)
Compounds without any hit were thinned out: in the full panel of roughly 83,000, 20% have a hit.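 Each cell line was grown in a 96-well plate and treated with one concentration of compound for 48 hours. Values below 10 were considered active.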 Activity calls are given as the source filed them.

Key:
Experiment in all cases: NCI-60 one-dose screen, 48 h (100 = growth as untreated, 0 = no growth, -100 = all killed)
Conditions in all cases: 10 µM unless noted
SK-MEL-2 melanoma = system: SK-MEL-2 melanoma
EKVX NSCLC = system: EKVX NSCLC
SN12C renal = system: SN12C renal
UO-31 renal = system: UO-31 renal
TK-10 renal = system: TK-10 renal
ACHN renal = system: ACHN renal
CAKI-1 renal = system: CAKI-1 renal
A498 renal = system: A498 renal
CCRF-CEM leukemia = system: CCRF-CEM leukemia
MOLT-4 leukemia = system: MOLT-4 leukemia
SR leukemia = system: SR leukemia
RPMI-8226 leukemia = system: RPMI-8226 leukemia
OVCAR-8 ovarian = system: OVCAR-8 ovarian
OVCAR-5 ovarian = system: OVCAR-5 ovarian
SK-OV-3 ovarian = system: SK-OV-3 ovarian
IGROV1 ovarian = system: IGROV1 ovarian
OVCAR-3 ovarian = system: OVCAR-3 ovarian
HS 578T breast = system: HS 578T breast
NCI/ADR-RES ovarian = system: NCI/ADR-RES ovarian

Measured: growth

Cc1cnc([C@]23CC[C@@H](C)[C@H](C)[C@H]2C2=CC[C@@H]4[C@@]5(C)Cc6c([nH]c7ccccc67)C(C)(C)[C@@H]5CC[C@@]4(C)[C@]2(C)CC3)o1
inactive: SK-MEL-2 melanoma 77.4% [100 µM] | EKVX NSCLC 74% [100 µM] | SN12C renal 36.7% [100 µM] | UO-31 renal 39% [100 µM] | TK-10 renal 64.2% [100 µM] | ACHN renal 42.7% [100 µM] | CAKI-1 renal 49.7% [100 µM] | A498 renal 91.9% [100 µM] | CCRF-CEM leukemia 64% [100 µM] | MOLT-4 leukemia 50.5% [100 µM] | SR leukemia 121% [100 µM] | RPMI-8226 leukemia 26.6% [100 µM] | OVCAR-8 ovarian 39.3% [100 µM] | OVCAR-5 ovarian 59.7% [100 µM] | SK-OV-3 ovarian 73.9% [100 µM] | IGROV1 ovarian 25.9% [100 µM] | OVCAR-3 ovarian 83.8% [100 µM] | HS 578T breast 70.2% [100 µM] | NCI/ADR-RES ovarian 68.3% [100 µM]

COc1ncc(-c2ccc3nc(N)n(-c4ccccc4C(F)(F)F)c(=O)c3c2)cc1S(=O)(=O)Nc1ccc(F)cc1F
inactive: SK-MEL-2 melanoma 29.2% | EKVX NSCLC 20.9% | SN12C renal 56% | TK-10 renal 54.5% | ACHN renal 69.3% | CAKI-1 renal 17.3% | CCRF-CEM leukemia 24.5% | MOLT-4 leukemia 74.5% | SR leukemia 39% | OVCAR-8 ovarian 50.1% | OVCAR-5 ovarian 14.7% | SK-OV-3 ovarian 72.1% | HS 578T breast 42.3% | NCI/ADR-RES ovarian 25.4%
active: UO-31 renal -13.4% | A498 renal -22.2% | RPMI-8226 leukemia 2.65% | IGROV1 ovarian 8.17% | OVCAR-3 ovarian 6.35%

CCOc1ccc(S(=O)(=O)Nc2ccc3c(c2)N(S(=O)(=O)CC)CCC3)cc1
inactive: SK-MEL-2 melanoma 111% | EKVX NSCLC 96.1% | SN12C renal 85.1% | UO-31 renal 80.9% | TK-10 renal 80.9% | ACHN renal 45% | CAKI-1 renal 55.1% | A498 renal 69.3% | CCRF-CEM leukemia 81.1% | MOLT-4 leukemia 71% | SR leukemia 97.6% | RPMI-8226 leukemia 77.1% | OVCAR-8 ovarian 77.5% | OVCAR-5 ovarian 94.6% | SK-OV-3 ovarian 72.7% | IGROV1 ovarian 71.3% | OVCAR-3 ovarian 54.3% | HS 578T breast 80.7% | NCI/ADR-RES ovarian 89.9%

O=C(Nc1ccc(Oc2ccc(F)cc2)c(Cl)c1)c1cccnn1
inactive: SK-MEL-2 melanoma 77.7% | EKVX NSCLC 75% | SN12C renal 63.8% | UO-31 renal 55% | TK-10 renal 64.4% | ACHN renal 73.7% | CAKI-1 renal 54.8% | A498 renal 61.1% | CCRF-CEM leukemia 75.1% | MOLT-4 leukemia 59.8% | SR leukemia 97.6% | RPMI-8226 leukemia 62.6% | OVCAR-8 ovarian 71.3% | OVCAR-5 ovarian 84% | SK-OV-3 ovarian 88.8% | IGROV1 ovarian 97.6% | OVCAR-3 ovarian 73.6% | HS 578T breast 95.6% | NCI/ADR-RES ovarian 69.4%

CC1(C)[C@@H](NOCCCN)CC[C@]2(C)[C@H]3C(=O)C=C4[C@@H]5C[C@](C)(C(=O)O)CC[C@]5(C)CC[C@@]4(C)[C@]3(C)CC[C@@H]12
inactive: CCRF-CEM leukemia 11.6% [100 µM] | SR leukemia 17.9% [100 µM]
active: SK-MEL-2 melanoma -63.8% [100 µM] | EKVX NSCLC -41.4% [100 µM] | SN12C renal -82.8% [100 µM] | UO-31 renal -100% [100 µM] | TK-10 renal -84.1% [100 µM] | ACHN renal -100% [100 µM] | CAKI-1 renal -79.1% [100 µM] | A498 renal -88.7% [100 µM] | MOLT-4 leukemia -6.4% [100 µM] | RPMI-8226 leukemia -5.46% [100 µM] | OVCAR-8 ovarian -25.9% [100 µM] | OVCAR-5 ovarian -100% [100 µM] | SK-OV-3 ovarian -23.7% [100 µM] | IGROV1 ovarian -88.5% [100 µM] | OVCAR-3 ovarian -50.1% [100 µM] | HS 578T breast -22.8% [100 µM] | NCI/ADR-RES ovarian -34.2% [100 µM]

C=C(C)[C@@H]1CC[C@]2(C)[C@H](C(=O)C=C3[C@@H]4C[C@](C)(C(=O)N5CCN(C)CC5)CC[C@]4(C)CC[C@]32C)[C@@]1(C)CCC#N
active: SK-MEL-2 melanoma -78.6% [100 µM] | EKVX NSCLC -20.8% [100 µM] | SN12C renal -86.9% [100 µM] | UO-31 renal -100% [100 µM] | TK-10 renal -87.8% [100 µM] | ACHN renal -93.7% [100 µM] | CAKI-1 renal -96.2% [100 µM] | A498 renal -73.7% [100 µM] | CCRF-CEM leukemia -34% [100 µM] | MOLT-4 leukemia -45.9% [100 µM] | RPMI-8226 leukemia -54.5% [100 µM] | OVCAR-8 ovarian -70.9% [100 µM] | OVCAR-5 ovarian -75.9% [100 µM] | SK-OV-3 ovarian -76.1% [100 µM] | IGROV1 ovarian -76% [100 µM] | OVCAR-3 ovarian -76.6% [100 µM] | HS 578T breast -54.8% [100 µM] | NCI/ADR-RES ovarian -81.3% [100 µM]
inactive: SR leukemia 34.7% [100 µM]

C=C(C)[C@@H]1CC[C@]2(C(=O)NCCCN)CC[C@]3(C)[C@H](CC[C@@H]4[C@@]5(C)CC[C@H](O)C(C)(C)[C@@H]5CC[C@]43C)[C@@H]12
inactive: SR leukemia 23.7% [100 µM]
active: SK-MEL-2 melanoma -24.2% [100 µM] | EKVX NSCLC -15.7% [100 µM] | SN12C renal -34.7% [100 µM] | UO-31 renal -34.3% [100 µM] | TK-10 renal -32.2% [100 µM] | ACHN renal -49.2% [100 µM] | CAKI-1 renal -54.5% [100 µM] | A498 renal -44.8% [100 µM] | CCRF-CEM leukemia 1.39% [100 µM] | MOLT-4 leukemia 2.76% [100 µM] | RPMI-8226 leukemia -6.66% [100 µM] | OVCAR-8 ovarian -3.81% [100 µM] | OVCAR-5 ovarian -47.7% [100 µM] | SK-OV-3 ovarian -27.2% [100 µM] | IGROV1 ovarian -6.94% [100 µM] | OVCAR-3 ovarian -45.9% [100 µM] | HS 578T breast -4.98% [100 µM] | NCI/ADR-RES ovarian -9.52% [100 µM]
